# Source: PubChem (National Center for Advancing Translational Sciences (NCATS))
# ALDH1A1 block: qHTS Assay for Inhibitors of Aldehyde Dehydrogenase 1 (ALDH1A1); Aldehyde dehydrogenase 1A1 (Homo sapiens), P00352; Purified ALDH1A1, NADH fluorescence, propionaldehyde substrate; Potency, µM (top dose mostly 75.3 µM), for inactives: at the highest dose activity, negative = inhibition, hits mostly inhibitors; actives 7.3% (n = 220,000);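 further: plate controls were no enzyme wells and a reference inhibitor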
# Target sequence (P00352 whole entry, looked up): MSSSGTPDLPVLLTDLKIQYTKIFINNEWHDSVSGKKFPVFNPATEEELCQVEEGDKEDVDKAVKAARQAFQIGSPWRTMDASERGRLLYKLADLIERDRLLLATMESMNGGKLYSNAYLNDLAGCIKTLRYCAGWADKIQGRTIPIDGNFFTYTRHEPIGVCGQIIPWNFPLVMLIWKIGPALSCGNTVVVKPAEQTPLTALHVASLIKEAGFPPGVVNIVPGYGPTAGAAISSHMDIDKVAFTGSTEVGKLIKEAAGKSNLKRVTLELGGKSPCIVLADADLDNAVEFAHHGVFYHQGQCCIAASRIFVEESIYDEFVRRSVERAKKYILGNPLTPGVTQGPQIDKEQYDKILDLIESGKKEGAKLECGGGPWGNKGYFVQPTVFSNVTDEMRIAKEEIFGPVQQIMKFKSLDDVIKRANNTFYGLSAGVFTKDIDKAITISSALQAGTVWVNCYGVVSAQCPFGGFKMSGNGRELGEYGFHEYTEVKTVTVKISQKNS
# Lamin A splicing: qHTS Assay for Modulators of Lamin A Splicing; HeLa LMNA splicing GFP/RFP minigene ratio, 48 h; Potency, µM (doses to about 46.1 µM), for the others: at the top dose ratio change, negative = inhibition, most hits filed as inhibitors; actives 0.01% (n = 200,000); active means well fitted inhibition curve with a large enough effect in the signal ratio, with a control signal flat, not every such curve was filed as active; inconclusive means small, poorly fitted or top-dose-only effect, or effect the other way, or a change in a side signal; the % refers to the signal ratio
#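 S3 HeLa stable clones carrying a lamin A-EGFP splicing minigene plus DsRed2 were seeded at 600 cells/well in Opti-MEM with 2% FBS, pin-dosed and incubated 48 h at 37°C. Acumen cytometry (488 nm) gave the GFP/RFP total-intensity ratio.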
# HPGD block: qHTS Assay for Inhibitors of HPGD (15-Hydroxyprostaglandin Dehydrogenase). purified HPGD, NADH fluorescence kinetic, PGE2 substrate. Potency, µM, without a hit: at the highest dose activity change, negative = inhibition, hits mostly inhibitors. actives 4.3% (n = 150,000). AID 894, 2007
#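 NADH formation kinetics: reaction with 30 uM PGE2 and 1 mM NAD+ (final), 20 nM enzyme, Tris-HCl pH 8 with Tween 20, after 15 min compound preincubation at room temperature. Fluorescence change, last versus first of five reads.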
# Luc counter: Counterscreen for Luciferase (Kinase-Glo TM) Inhibition; Luciferin 4-monooxygenase (Photuris pensylvanica), Q27757; Kinase-Glo luciferase, ATP luminescence, 8 min; Potency, µM (highest dose often 38.3 µM), for the others: top-dose activity change, negative = inhibition, most hits filed as inhibitors; actives 0.28% (n = 200,000); AID 1379, 2008; active means well fitted curve in the direction sought with a large enough effect; inconclusive means small, poorly fitted or top-dose-only effect, or another doubt; inactive means no such curve, though single readings can be large; an effect the other way counts as inactive or inconclusive; further: nearly all actives have a fitted effect of over 60% in size
#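 Substrate mix (final 50 mM imidazole pH 7.2, 50 mM KCl, 7 mM MgCl2, 10 uM ATP, 0.01% Tween 20, 0.05% BSA) plus pin-tool compound, then Kinase-Glo detection mix; 8 min ambient, luminescence read.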
# IMPase Li cell: qHTS Assay for Identifying the Cell-Membrane Permeable IMPase Inhibitors: Potentiation with Lithium. actives 0.35% (n = 210,000). Potency, µM (titrated, usually from 59.4 µM), for the others: at the highest dose activity, negative = IMPase inhibition, actives largely listed as inhibitors. CHO-M1 cells, IP1 TR-FRET (IP-One), carbachol + lithium; active means well fitted curve in the direction sought with a large enough effect; inconclusive means small, poorly fitted or top-dose-only effect, or another doubt; inactive means no such curve, though single readings can be large; an effect the other way counts as inactive or inconclusive;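 further: IP1 builds up when IMPase is blocked and the TR-FRET signal falls; plate controls were basal vehicle for no effect and high inhibitor control for full effect; nearly all actives have a fitted effect of over 50% in size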
#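 CHO-M1, 2000 cells/well, 16–30 h culture; cpd + low Li+, 30 min 37C; lysis with d2-IP1/Eu-anti-IP1 Ab, 10 min RT; TR-FRET 665/620 ratio and 620 channel; AC50 via Hill.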
# Numbers without * were called inactive; ? = inconclusive; . = no result given; [ ] = dose if it differs, or a comment. Shown are actives, neighbours in structure and some others; about 9% of the full set was active somewhere. Unless noted, the call rests on the fitted dose curve; in most records, active means well fitted inhibition curve with a large enough effect (not every such curve was filed as active); inconclusive means small, poorly fitted or top-dose-only effect, or another doubt; inactive means no such curve, though single readings can be large or run the other way. Unless noted, on the % scale 0 is the no-effect control and ±100 the full control effect; potency means the concentration at half of the fitted maximal effect.
SMILES,ALDH1A1 block,Lamin A splicing,HPGD block,Luc counter,IMPase Li cell
CC(C)OC(=O)CN1C(=O)C(C)(C)Oc2ccc(C(=O)NC3CC3)cc21,11µM*,3%,-13%,-3%,16%[38.3 µM]
O=C(O)c1cc(-c2ccc(Cl)s2)nc2ccccc12,?,?,.,3%,11µM*
Cc1ccc(NC(=O)CCC(=O)OCC(=O)c2ccc(Oc3ccc([N+](=O)[O-])cc3)cc2)cc1,1%,-10%,-2%,-5%,4%
O=C(O)CCN1C(=O)/C(=C\c2ccc(-c3nc4ccccc4s3)o2)SC1=S,?,-3%,16µM*,17%,23%[38.3 µM]
c1ccc(-c2cn3c4c(sc3n2)CCCC4)cc1,?,-12%,-29%,11µM*,37%[38.3 µM]
O=C(c1ccccc1Oc1ccccc1)N1CCN(c2ccccc2F)CC1,-8%,-4%,-3%,-2%,24%[38.3 µM]
CCCC(C)NC(=O)c1ccc(-c2ccccc2)cc1 (stereo not drawn),10%,.,.,.,-9%
CSc1nc2ccccc2s1,1%,7%,-9%,1%,-1%
CCc1ccccc1N=C1S/C(=C/c2ccccc2OCC(=O)N2CCOCC2)C(=O)N1C,1%,?,-4%,3%,10%
C=CCn1c(=O)/c(=C/c2ccc(C)o2)s/c1=C(/C#N)C(=O)c1ccccc1,0.71µM*,-3%,-12%,-1%,-15%[38.3 µM]
O=c1cc(CSc2nnc(COc3ccc(Cl)cc3)o2)c2ccccc2[nH]1,6%,?,-21%,0%,30%[38.3 µM]
Cc1ccc(C)c(CSc2nnc(-c3cccnc3)o2)c1,?,18%,25µM*,-3%,-4%[38.3 µM]
Clc1cccc(N2CCN(c3nnnn3-c3ccccc3)CC2)c1,?,?,.,-1%,11%
COc1cc2c(cc1O)C(Cc1ccc(O)cc1)[N+](C)(C)CC2 (stereo not drawn),-5%,.,-16%,-1%,-1%
Cc1cc(Cl)ccc1NC(=O)CSc1nnc(Cc2cccs2)n1Cc1ccco1,?,-16%,-13%,0%,33%[38.3 µM]
CCOC(=O)C1CCCN(CC(=O)Nc2cccc(C(C)=O)c2)C1 (stereo not drawn),10µM*,?,.,1%,12%
CC(C)C(=O)N1CCN(c2ccc([N+](=O)[O-])cc2Cl)CC1,14µM*,?,-8%,2%,5%
O=S(=O)(NCCc1csc2nc(-c3ccccc3)nn12)c1cc(F)ccc1F,.,-3%[46 µM],.,.,.
CCOc1ccc(NC(=O)NC(=O)N(C(C)C)S(C)(=O)=O)cc1,5%,-2%[46 µM],.,-2%,-3%
Cc1nc2ccccn2c(=O)c1NC(=O)c1ccccc1Cl,.,-8%[46 µM],.,.,.
CN1CCN(C(=S)NC(=O)c2ccc(Cl)cc2)CC1,18µM*,16%[46 µM],.,0%,8%
Cc1ccccc1C(=O)Nc1nnc(SC(C)C)s1,16µM*,.,.,-6%,8%
CC(C)CN1C(=O)CC(Sc2ccccc2C(=O)O)C1=O (stereo not drawn),18µM*,-1%,-4%,-5%,16%[38.3 µM]
O=C(CCNc1ccc(Cc2ccncc2)cc1)c1ccc([N+](=O)[O-])cc1,0.11µM*,?,.,0%,22%
C=CCOc1ccccc1CN1CCCC(CCC(=O)N(C)CCc2ccccn2)C1 (stereo not drawn),-2%,.,.,.,15%
SMILES,ALDH1A1 block,Lamin A splicing,HPGD block,Luc counter,IMPase Li cell
COC(=O)c1ccccc1NC1=C/C(=N\S(=O)(=O)c2cccs2)c2ccccc2C1=O,3.2µM*,?,?,?,46%[38.3 µM]
COC(=O)c1ccccc1NC(=S)NC(NC(=O)COc1ccccc1)C(Cl)(Cl)Cl (stereo not drawn),?,?,22µM*,-3%,8%[38.3 µM]
COc1ccc(NC(=O)N2CCCC3(CCNCC3)C2)cc1,0%,.,-10%,-3%,-2%
Cc1ccccc1CC1(CO)CCCN(C(=O)c2ccc3ncccc3c2)C1 (stereo not drawn),?,10%[46 µM],.,2%,16%
Oc1ccc(/C=N/N=C(c2ccccc2)c2ccccc2)c(O)c1O,7.1µM*,?,16µM*,5%,4%
COC(=O)c1cccc(N2C(=O)c3ccccc3S2(=O)=O)c1,-37%,8%,25µM*,-8%,10%[38.3 µM]
CCCN=Cc1ccc(O)cc1,8.9µM*,?,.,0%,3%
Cc1ccccc1-n1c(SCC(=O)Nc2ccc(Cl)cc2F)nnc1-c1cc2occc2n1C,.,-12%[46 µM],.,.,.
Cc1ccc(-c2ccccc2)n1-c1ccc(C(=O)O)cc1,25µM*,-2%,-5%,0%,-6%
Nc1nc2c(s1)COc1ccccc1-2,22µM*,?,.,-3%,-3%
Cc1cccc(N(Cc2cc3ccccc3[nH]c2=O)C(=O)c2ccco2)c1C,13µM*,-13%,-27%,1%,11%[38.3 µM]
CC(=O)c1sc(-c2ccc(Cl)cc2)nc1C,3%,-4%[46 µM],.,-3%,5%
CC(=O)NC1=NN(C(C)=O)C2(S1)C(=O)N(C(C)=O)c1ccc(C)cc12 (stereo not drawn),4%,17%[46 µM],.,0%,-5%
Cc1ccccc1-n1c(=O)cc(N2CCc3ccccc3C2)[nH]c1=O,?,-3%,-12%,1%,31%[38.3 µM]
COc1ccc(C(=O)NCc2nnc(SCC(=O)N3CCc4ccccc43)n2CCc2ccccc2)cc1,0.63µM*,-4%,-7%,1%,9%
